# Measurements reported in the supplement of paper PMC6555819.
# Tested on: PPARg DBDmut IVT, anti-PPARg (DBD mutation: PPARg1 K132A/R137A, NR concentration 270 nM)
# Test: PBM binding z-score (relative to random genomic background probes); higher = stronger binding; sequences stand for … in GC…GCGATTGACAGCGTAGAATGAAGG
# Summary of the method: (§1)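 Random background probes are the reference for binding z-scores. These scores derive from regression-normalized fluorescence on custom Agilent 4×180K protein-binding microarrays incubated 1 h with ligand-free nuclear receptor dimers. Binding was detected with antibodies against each partner (one per run).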
row,Sequence,PBM binding z-score
1,TCTGCTAGGTCATTTGGTCAGCTAACGAGCTGCC,1.7
2,CCTCGGAGGACAGAAGGTCAGAGATGTCCGCTTT,-1.27
3,CCTAGTTGGTCAGGACGTCACACACCGGATATGA,0.0179
4,ATCGAAAGATCGAAGGTGAGTATACCCACCCGAA,-0.0294
5,CCGAGTAGGTTATGGGGCATTCTGGCAACGGTGA,-1.42
6,TCATATAGGTAAATGCTAGGTGAAGGTCCGATCT,0.608
7,CGTCGAAGTTCAACTAAGGTAACGTAAAGCACGC,0.194
8,TCGAGTAAGTTACCAATGGGGCATTCAGCTTTCT,-1.05
9,TCGAGTAGGTTACCAATGGGGCATTCGGCTTTCT,-1.07
10,GCTTGTAGATCAAGGTTAAGAATGACTAAGCTAA,0.28
11,CTACCAAGGTGAACAAGGTCGTTGTTTACTATTC,0.107
12,CCTAGCATGCCAGGGTCACTCAAGCATTTCGCTT,-1.32
13,CGTCCAAGGTCAAAGGTAAGTGAAGAGATGACGG,-0.194
14,CCTAGCAGCCCAATCTGGGTCACTCAAGGCTTGA,-0.918
15,CCTAGCAGGCCAATCTGGGTCACGCAAGGCTTGA,-0.484
16,GCGACTGGGGCAAAGCAGGTTACCAGAAGGTTGG,-0.78
17,CTCGAAAGGTGGGTTGAGGTGAGTATACGGATAA,0.0199

# Tested on: PPARg homodimer (NR concentration 180 nM)
# Test: as above
# Summary of the method: as §1
row,Sequence,PBM binding z-score
1,GCTGCTAGGTCAGGTTGGTCAGCCAACGGGTACG,0.608
2,CATACAGGGTCAGCTAGGACAGAGTAGGGACGGC,0.881
3,GCATATAGGTAATACAAGGTGCAAGTCCGATTGT,0.579
4,TCTATTAGTTGAATGGCAACCGACGAGTCCGTTT,1.27
5,CAAACTTGGTCACGAAAGGTCAAAGTCGAATGAC,4.33
6,GCTTGTAGATCAAGGTTAAGACAGACTAAGCTAA,0.0438
7,CCGAGCAGGCCAGGGTCACTCAAGCATTTCGCTT,1.51
8,ACTAGCAGGCCAAGGGTCACACAAGATTAGTCCG,1.49
9,TTACCACGGTGAAAGGTCGTTGATGCACGCCTTG,1.78
10,GCTAGCAGGCCATTTGTGTCACTCAATGACGGGC,-0.822
11,ATCTCTAGGTTAGACTCAGTTCAGTGAAGAACGC,1.63
12,CGAACTAGGTCAGAACAGGACAGGGAAGGATGAT,1.1
13,CGTCAAAGTTCAACTAAGGTATCGTAAAGCACGC,3.06
14,TGATATAGGTAAATGCTAGGTGAAAGTCCGATCT,0.829
15,CGTCACAGTTCAAGGTAACGTAACAGAAAGCAGC,0.946
16,CCTACTGGGCCATCAGGTCCTTGATATCAACGTT,0.311
17,TCTTGTAGATCAATAGGAGGTTAAGAAAGATCGA,0.344
18,CCGACTGGGGAATAAGGTTACCATAAGCCAGCCC,0.47
19,CCAGACAGGTGAGAAGGTTACTCAGCCTCGATTA,1.03
20,GGAACGAGGGCAGGTTGATAGCAGAGTTTGATGG,0.542

row,Sequence,PBM binding z-score
1,ATCGAAAGGTGGAGGTGAGTATAGAGAAAGGGAA,0.613
2,GATACAGGGTCAGCTAGAGACCAGAGTATGGAAA,1.14
3,TCTGCTAGGTCATTTGGTCAGCTAACGAGCTGCC,1.5
4,CCTCGGAGGACAGAAGGTCAGAGATGTCCGCTTT,1.03
5,CCTAGTTGGTCAGGACGTCACACACCGGATATGA,0.77
6,ATCGAAAGATCGAAGGTGAGTATACCCACCCGAA,-0.0886
7,CCGAGTAGGTTATGGGGCATTCTGGCAACGGTGA,1.24
8,TCATATAGGTAAATGCTAGGTGAAGGTCCGATCT,0.952
9,CGTCGAAGTTCAACTAAGGTAACGTAAAGCACGC,1.47
10,TCGAGTAAGTTACCAATGGGGCATTCAGCTTTCT,-0.441
11,TCGAGTAGGTTACCAATGGGGCATTCGGCTTTCT,0.209
12,GCTTGTAGATCAAGGTTAAGAATGACTAAGCTAA,-0.624
13,CTACCAAGGTGAACAAGGTCGTTGTTTACTATTC,0.724
14,CCTAGCATGCCAGGGTCACTCAAGCATTTCGCTT,0.817
15,CGTCCAAGGTCAAAGGTAAGTGAAGAGATGACGG,2.19
16,CCTAGCAGCCCAATCTGGGTCACTCAAGGCTTGA,0.624
17,CCTAGCAGGCCAATCTGGGTCACGCAAGGCTTGA,0.454
18,GCGACTGGGGCAAAGCAGGTTACCAGAAGGTTGG,0.00244
19,CTCGAAAGGTGGGTTGAGGTGAGTATACGGATAA,0.652

# Tested on: PXR:RXRa (NR concentration 270 nM, RXRa partner concentration 90 nM)
# Test: as above
# Summary of the method: as §1
row,Sequence,PBM binding z-score
1,GCTGCTAGGTCAGGTTGGTCAGCCAACGGGTACG,0.00259
2,CATACAGGGTCAGCTAGGACAGAGTAGGGACGGC,2.07
3,GCATATAGGTAATACAAGGTGCAAGTCCGATTGT,-0.0713
4,TCTATTAGTTGAATGGCAACCGACGAGTCCGTTT,0.794
5,CAAACTTGGTCACGAAAGGTCAAAGTCGAATGAC,6.21
6,GCTTGTAGATCAAGGTTAAGACAGACTAAGCTAA,0.721
7,CCGAGCAGGCCAGGGTCACTCAAGCATTTCGCTT,2.78
8,ACTAGCAGGCCAAGGGTCACACAAGATTAGTCCG,3.56
9,TTACCACGGTGAAAGGTCGTTGATGCACGCCTTG,2.43
10,GCTAGCAGGCCATTTGTGTCACTCAATGACGGGC,-0.691
11,ATCTCTAGGTTAGACTCAGTTCAGTGAAGAACGC,2.69
12,CGAACTAGGTCAGAACAGGACAGGGAAGGATGAT,0.778
13,CGTCAAAGTTCAACTAAGGTATCGTAAAGCACGC,5.09
14,TGATATAGGTAAATGCTAGGTGAAAGTCCGATCT,-0.09
15,CGTCACAGTTCAAGGTAACGTAACAGAAAGCAGC,1.93
16,CCTACTGGGCCATCAGGTCCTTGATATCAACGTT,-0.471
17,TCTTGTAGATCAATAGGAGGTTAAGAAAGATCGA,0.712
18,CCGACTGGGGAATAAGGTTACCATAAGCCAGCCC,0.362
19,CCAGACAGGTGAGAAGGTTACTCAGCCTCGATTA,0.441
20,GGAACGAGGGCAGGTTGATAGCAGAGTTTGATGG,0.273

row,Sequence,PBM binding z-score
1,ATCGAAAGGTGGAGGTGAGTATAGAGAAAGGGAA,0.147
2,GATACAGGGTCAGCTAGAGACCAGAGTATGGAAA,1.89
3,TCTGCTAGGTCATTTGGTCAGCTAACGAGCTGCC,1.46
4,CCTCGGAGGACAGAAGGTCAGAGATGTCCGCTTT,1.41
5,CCTAGTTGGTCAGGACGTCACACACCGGATATGA,-0.123
6,ATCGAAAGATCGAAGGTGAGTATACCCACCCGAA,0.0692
7,CCGAGTAGGTTATGGGGCATTCTGGCAACGGTGA,0.151
8,TCATATAGGTAAATGCTAGGTGAAGGTCCGATCT,0.662
9,CGTCGAAGTTCAACTAAGGTAACGTAAAGCACGC,4.23
10,TCGAGTAAGTTACCAATGGGGCATTCAGCTTTCT,0.0133
11,TCGAGTAGGTTACCAATGGGGCATTCGGCTTTCT,-0.187
12,GCTTGTAGATCAAGGTTAAGAATGACTAAGCTAA,0.546
13,CTACCAAGGTGAACAAGGTCGTTGTTTACTATTC,2.78
14,CCTAGCATGCCAGGGTCACTCAAGCATTTCGCTT,2.61
15,CGTCCAAGGTCAAAGGTAAGTGAAGAGATGACGG,4.69
16,CCTAGCAGCCCAATCTGGGTCACTCAAGGCTTGA,0.268
17,CCTAGCAGGCCAATCTGGGTCACGCAAGGCTTGA,1.48
18,GCGACTGGGGCAAAGCAGGTTACCAGAAGGTTGG,0.34
19,CTCGAAAGGTGGGTTGAGGTGAGTATACGGATAA,1.01
